Among all 2,300 compounds or so, about 330 (14%) showed activity. A selection follows. Values without a mark were called inactive.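 How the source made its calls: active = median modified Z-score above 1.96; inactive = 1.96 or below.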
System: HepG2 Srxn1-GFP reporter cells (+30 nM CDDO-Me)
Assay: Srxn1-GFP intensity median modified Z-score relative to plate median; higher = stronger NRF2 / oxidative stress reporter activation, active = hit call of the paper
Conditions: 10 µM; exposure time: 24h
How it was run: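 Compound at 10 μM was applied with an NRF2 activator at 30 nM to HepG2 Srxn1-GFP BAC reporter cells for 24 h, in DMSO at no more than 0.1%, using three replicate 96-well plates seeded at 20,000 cells per well. Fixed, Hoechst-stained cells were imaged confocally and cytoplasmic GFP was scored for each cell, with images under 100 cells left out. The figure reported is the replicate median of the per-plate modified Z-score of GFP intensity. Scaling relied on 1.4826 × median absolute deviation.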

SMILES | Srxn1-GFP intensity median modified Z-score
CCC[C@@H]1C[C@@H](C(=O)N[C@@H]([C@H]2O[C@H](SC)[C@H](O)[C@@H](O)[C@H]2O)[C@@H](C)O)N(C)C1 | 1.1
N=C(N)NCC1COC2(CCCCC2)O1 (stereo not given) [euspeclibcmpd1929] | -0.0176
CN1CCN(C(c2ccccc2)c2ccccc2)CC1 [euspeclibcmpd77] | 0.846
O=C(O)c1cc2cc(Cl)ccc2[nH]1 [euspeclibcmpd2020] | 1.97 (active)
COc1ccc(-c2cc(=O)c3c(OC)c(OC)c(OC)c(OC)c3o2)cc1OC [euspeclibcmpd1435] | 1.9
O=S(=O)(O)c1cc(N=C=S)ccc1C=Cc1ccc(N=C=S)cc1S(=O)(=O)O [euspeclibcmpd1825] | -0.132
N=c1[nH]c(=O)[nH]cc1F [euspeclibcmpd698] | 1.2
C#C[C@]1(OC(C)=O)CCC2C3CCC4=C[C@@H](OC(C)=O)CCC4C3CC[C@@]21C (stereo not given in full) [euspeclibcmpd896] | 2.28 (active)
Cc1c(C)c2c(c(C)c1O)CCC(C)(C(=O)O)O2 (stereo not given) [euspeclibcmpd1989] | -0.727
C/C(=C\CO)CC[C@H](C)CCC[C@H](C)CCCC(C)C [euspeclibcmpd1621] | -0.0936
NC[C@@H]1O[C@H](O[C@@H]2[C@@H](CO)OC(O[C@@H]3[C@@H](O)[C@H](N)C[C@H](N)[C@H]3OC3O[C@H](CN)[C@@H](O)[C@H](O)[C@H]3N)[C@@H]2O)[C@H](N)[C@@H](O)[C@@H]1O (stereo not given in full) [euspeclibcmpd206] | 0.688
COC(=O)C1OC(=O)C2OC23[C@@]1(C)CCC1[C@]2(C)C(C[C@@H](O)[C@]13C)C(C)(C)[C@H](OC(C)=O)C[C@@H]2OC(C)=O (stereo not given in full) [euspeclibcmpd2102] | -0.135
Cc1cc(C(C)(C)C)c(O)c(C(C)(C)C)c1 [euspeclibcmpd1001] | 14.5 (active)
COc1c(O)cccc1O [euspeclibcmpd1665] | 3.35 (active)
O=C(O)c1ccccc1 [euspeclibcmpd2047] | 0.122
OC[C@H]1O[C@@](CO)(O[C@@H]2O[C@H](CO)[C@@H](O)[C@H](O)[C@H]2O)[C@@H](O[C@@H]2O[C@H](CO)[C@@H](O)[C@H](O)[C@H]2O)[C@@H]1O [euspeclibcmpd1323] | 0.146
CCC1C(=O)OC[C@@H]1Cc1cncn1C (stereo not given in full) [euspeclibcmpd2263] | 0.439
O=C(CC(=O)c1ccccc1)c1ccccc1 [euspeclibcmpd1779] | 2.2 (active)
O=C(C=Cc1ccc(O)cc1)c1ccccc1O [euspeclibcmpd2063] | -0.0605
Clc1cnc(N/N=C/c2sc(N3CCCCC3)nc2-c2cccs2)c(Cl)c1 | 0.529
CC(C)(CO)C(=O)C(O)NCCC(=O)O (stereo not given) [euspeclibcmpd2436] | 0.216
COc1cc2occ(-c3ccc(OC)c(OC)c3OC)c(=O)c2cc1OC [euspeclibcmpd2240] | 0.129
Cc1cc2c(s1)N=c1ccccc1=NC2N1CCN(C)CC1 (stereo not given) [euspeclibcmpd2354] | 0.441

SMILES | Srxn1-GFP intensity median modified Z-score
Cc1[nH]c(=O)[nH]c1O [euspeclibcmpd1742] | -0.283
CCC1CS/C(=N\c2ccc(Cl)c(Cl)c2)N1C(=O)CC1CC2CCC1C2 (stereo not given) | 1.31
O=C(O)CCNC(=O)c1ccc(N=Nc2ccc(O)c(C(=O)O)c2)cc1 [euspeclibcmpd2245] | -0.361
CC(C)=CCCC1(C)C=Cc2c(O)c3c(c(CC=C(C)C)c2O1)OC12C(=CCCC1C(C)(C)O[C@@]2(C=CC(C)C(=O)O)C(=O)O)C3=O (stereo not given in full) [euspeclibcmpd1701] | 6.67 (active)
c1ccc(-c2ccc(C(c3ccccc3)n3ccnc3)cc2)cc1 (stereo not given) [euspeclibcmpd741] | 3.36 (active)
O=C(O)CCCN1C(=O)c2cccc3cccc(c23)C1=O [euspeclibcmpd1803] | -0.0255
CC(NC(CCc1ccccc1)C(=O)O)C(=O)N1Cc2ccccc2CC1C(=O)O (stereo not given) [euspeclibcmpd841] | -0.626
Cc1nc2sccn2c(=O)c1CCN1CCC(=C(c2ccc(F)cc2)c2ccc(F)cc2)CC1 [euspeclibcmpd532] | 7.86 (active)
CCCCC(CC)CN=C(N)N=C(N)NCCCCCCN=C(N)N=C(N)NCC(CC)CCCC (stereo not given) [euspeclibcmpd2037] | 0.191
COc1ccc(O)cc1 [euspeclibcmpd4] | -0.253
Cn1c(O)cc(-c2ccccc2)c1O [euspeclibcmpd796] | -0.502
CC1=C(SC2CNC(C(=O)N(C)C)C2)C(C(=O)O)N2C(=O)[C@H]([C@@H](C)O)[C@@H]12 (stereo not given in full) [euspeclibcmpd460] | -0.758
CC(=O)OC=C1CSC2C(N)C(=O)N2C1C(=O)O (stereo not drawn) [euspeclibcmpd1380] | -0.0231
CC(C)CCCC(C)C1CCC2C3CC[C@H]4C[C@@H](O)CC[C@]4(C)C3CC[C@]12C (stereo not given in full) [euspeclibcmpd2135] | 0.00623
Cc1cc(O)c(C)c(O)c1C(=O)O [euspeclibcmpd2002] | -0.247
CC[C@H]1OC(=O)C(C)[C@@H](O[C@H]2C[C@@](C)(OC)[C@@H](O)[C@H](C)O2)[C@H](C)[C@@H](O[C@@H]2O[C@H](C)C[C@H](N(C)C)[C@H]2O)[C@](C)(O)CC(C)C(=NOCOCCOC)C(C)[C@@H](O)[C@]1(C)O (stereo partly drawn) [euspeclibcmpd567] | -0.00752
CC(C)C=CC=CCC(=O)N[C@@H](CC(N)=O)C(=O)N[C@@H]1C(=O)N[C@H](c2ccc(O)cc2)C(=O)N[C@H](CCCN)C(=O)N[C@H]([C@H](C)O)C(=O)N[C@@H](c2ccc(O)cc2)C(=O)N[C@H](c2ccc(O)cc2)C(=O)N[C@@H]([C@H](C)O)C(=O)N[C@@H](Cc2ccccc2)C(=O)N[C@H](CCCN)C(=O)N[C@@H](c2ccc(O[C@@H]3O[C@H](CO)[C@H](O)[C@@H](O)[C@@H]3O[C@@H]3O[C@H](CO)[C@@H](O)[C@H](O)[C@H]3O)cc2)C(=O)NC(C(C)O)C(=O)N[C@@H](c2ccc(O)cc2)C(=O)NCC(=O)N[C@@H](CC(C)C)C(=O)N[C@H](C)C(=O)N[C@@H](c2ccc(O)c(Cl)c2)C(=O)O[C@@H]1C(N)=O (stereo not given in full) [euspeclibcmpd1079] | 0.139
COc1cc(O)c(C(=O)C=Cc2ccc(OC)c(O)c2)c(OC)c1 [euspeclibcmpd1967] | 23.8 (active)
CSC1(CNC(=O)Nc2cnn(C)c2Cl)CC1 | 1.35
N=c1c2c([nH]c3ccccc13)CCCC2 [euspeclibcmpd944] | -0.0541
C=CC(C)(O)CCC=C(C)CCC=C(C)C (stereo not given) [euspeclibcmpd2017] | -0.108
CONC(=O)c1cc(-c2ccccc2)nc2ccccc12 | 1.04
